Compound activity from PubChem BioAssay.
Sm TGR block – inhibitors of Schistosoma mansoni thioredoxin glutathione reductase; purified TGR, DTNB reduction, TNB absorbance 405 nm; Potency, µM (series often up to 114 µM), most hits filed as inhibitors; 3% of 360,000 active; AID 485364; note: nearly all actives have a fitted effect of over 60% in size
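Kinetic colorimetric format: TGR-catalysed, NADPH-driven DTNB reduction monitored via TNB absorbance. Enzyme dispensed at 20 nM; compound exposure 15 min at room temperature before reaction start.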
AmpC no deterg – inhibitors of E. coli AmpC beta-lactamase without detergent | P00811 | AmpC nitrocefin hydrolysis, absorbance 480 nm, 0.0001% Triton | Potency, µM (series often up to 57.1 µM), usual class: inhibitors | 0.52% of 330,000 active | AID 485341; note: nearly all actives have a fitted effect of over 20% in size
Target sequence (P00811 whole entry, looked up): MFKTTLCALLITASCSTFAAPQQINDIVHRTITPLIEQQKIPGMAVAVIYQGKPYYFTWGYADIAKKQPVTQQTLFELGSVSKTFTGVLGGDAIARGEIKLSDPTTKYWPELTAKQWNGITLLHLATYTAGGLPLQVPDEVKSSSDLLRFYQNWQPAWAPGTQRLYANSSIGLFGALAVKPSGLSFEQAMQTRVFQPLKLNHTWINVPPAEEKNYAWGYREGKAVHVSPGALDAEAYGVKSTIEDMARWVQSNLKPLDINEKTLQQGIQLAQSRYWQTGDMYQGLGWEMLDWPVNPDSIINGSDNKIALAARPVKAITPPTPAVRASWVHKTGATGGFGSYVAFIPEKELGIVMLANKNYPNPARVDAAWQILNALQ
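20 mM phosphate pH 7.0 + 0.01% (detergent screen) or 0.0001% Triton X-100; 5.3 nM AmpC reagent; cpd preinc 15 min RT; nitrocefin (800 uM stock) to start; A480 q20 s × 4 min; Activity was normalised to no-enzyme and no-compound control wells.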
AmpC inh detg – AmpC beta-lactamase inhibition with detergent present. Potency, µM (series often up to 114 µM), actives largely listed as inhibitors. 0.041% of 370,000 active. AmpC hydrolysis of nitrocefin, absorbance 480 nm, 0.01% Triton. AID 485294; note: nearly all actives have a fitted effect of over 25% in size
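AmpC (5.3 nM in the dispensed reagent) in 20 mM phosphate pH 7.0 with 0.01% (detergent screen) or 0.0001% Triton X-100 was preincubated with compounds for 15 min at room temperature. Nitrocefin was then added from an 800 uM solution, and hydrolysis was followed at 480 nm.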
A number is an active result; 0 = inactive; ? = inconclusive; - = not tested or not shown. This is a sample that favours compounds with a hit; in the whole collection about 3.3% have one here. Calls come from the whole dose curve; as a rule, active = well fitted curve in the direction sought with a large enough effect; inconclusive = small, poorly fitted or top-dose-only effect, or another doubt; inactive = no such curve, though single readings can be large; an effect the other way counts as inactive or inconclusive.

SMILES | Sm TGR block | AmpC no deterg | AmpC inh detg
CCCCN(C)C(=O)C1CCCN(c2ncnc3onc(-c4ccc(F)cc4)c23)C1 (configuration not stated) | 0 | - | 0
CCc1cc2c(-c3ccccc3)cc(=O)oc2c2c1OCN(Cc1ccc(F)cc1)C2 | 0 | - | 0
O=C(NCc1ccccc1Br)c1ccc(-n2cnc3cccnc32)cc1 | 0 | - | 0
O=C(/C=C/c1cccnc1)c1ccc([N+](=O)[O-])cc1 | 8.9µM | 0 | 0
Cc1ccc(-c2ccc(CCC(=O)O)n2-c2ccc(O)cc2)cc1 | 25.1µM | 0 | 0
CN(C)c1ccc(/C=N/NC(=O)c2ccccc2O)o1 | 22µM | 0 | 0
O=S(=O)(c1ccccc1)c1ccc(C(F)(F)F)cn1 | 14µM | 0 | 0
Cc1cccc(NC(=O)CCCCCN2C(=O)c3ccccc3C2=O)n1 | 0 | 7.1µM | 0
Cn1c(=O)n(C)c2cc(N3CCOCC3)c(NC(=O)c3ccccc3Br)cc21 | 0 | - | 0
COc1cccc(NC(=O)Cn2cnc3c(nc4n3CCCCC4)c2=O)c1 | 0 | - | 0
COc1ccc(-c2nc(CS(=O)CC(=O)NC3CCCCC3C)c(C)o2)cc1OC (configuration not stated) | 28µM | 0 | 0
CC(C)(C)c1ccc(-n2nc(C(N)=O)c(O)cc2=O)cc1 | 0 | 0 | 0
COC(=O)c1cc(=O)n(CCc2ccc(OC)cc2)c(=Nc2ccc(F)c(Cl)c2)s1 | 0 | 0 | 0
CCNC(=S)/C(=C(/[O-])c1ccc([N+](=O)[O-])cc1)[n+]1ccccc1 | 0 | 0 | 0
Cc1nn(C)c(C)c1NC(=O)CCSc1nc(-c2ccco2)cc(C(F)(F)F)n1 | ? | 0 | 0
Cc1noc(C)c1COC(=O)c1ccc(S(=O)(=O)NCc2ccco2)cc1 | 40µM | 0 | 0
CCOC(=O)C1=C(O)/C(=C\c2ccc(CNS(=O)(=O)c3ccc(Br)cc3)o2)N=C1C | 40µM | ? | 0
COc1cc2[nH]c3c(Cl)ncnc3c2cc1OC | 0 | 0 | 0
O=C(CCS(=O)(=O)c1cccc2nonc12)NCCc1ccccc1 | ? | 0 | 0
CCOc1ccc(-n2nc(CO)c(C(=O)NCc3ccccn3)n2)cc1 | 0 | - | 0
O=C(Nc1ccc2oc(-c3cccnc3)nc2c1)c1ccc(-c2ccccc2OC(F)(F)F)o1 | ? | - | 0
COc1cccc2cc(C(=O)CS(=O)(=O)c3ccc(C(C)(C)C)cc3)c(=O)oc12 | ? | 18µM | 0
COc1ccc(C)cc1-n1nnc(C(=O)Nc2cccc(SC)c2)c1C | 0 | - | 0
O=C(Nc1cccc(C(F)(F)F)c1)C1CCCN(S(=O)(=O)c2cccc3nonc23)C1 (configuration not stated) | 0 | - | 0
Cn1c(=O)c2nncnc2n(C)c1=O | 0 | 0 | ?
SMILES | Sm TGR block | AmpC no deterg | AmpC inh detg
COc1ccc(N2Cc3cccc(C(=O)Nc4ccc(C)c(C)c4)c3C2=O)cc1 | 0 | - | 0
CCCN1C(=O)/C(=C/c2cc(C)n(C)c2C)SC1=Nc1ccc(OC)cc1 | 0 | 0 | 0
CC(=O)Nc1nnc(-c2ccc(Cl)s2)o1 | 0 | 1.6µM | 0
O=C(N/N=C/c1ccc([N+](=O)[O-])s1)c1ccccc1 | 0 | 0 | 0
COC(=O)CCCC1=CC2=C(c3ccccc3)C(=O)C(C)(OC(=O)C3CCCC3)C(=O)C2=CN1Cc1ccc2c(c1)OCO2 (configuration not stated) | 18µM | 0 | 0
Cc1ccc(CCC(=O)NCc2ccccc2)o1 | 35µM | 0 | 0
COc1ccc(Nc2oc(/C=C/c3cc(OC)c(OC)c(OC)c3)nc2C#N)cc1 | 0 | - | 0
CCN(CC)c1cc2c(cc1F)c(=O)c(S(=O)(=O)c1ccccc1)cn2Cc1ccccc1 | 0 | - | 0
CCc1cc2c(=O)c(-c3ccc4c(c3)OCO4)coc2c(CN(C)C)c1O | 0 | 25µM | 0
O=C(CCc1ccccc1)NCc1ccccc1 | 0 | 0 | 0
O=c1oc2cc(O)c(Cl)cc2c2ccccc12 | 0 | 0 | 0
CN(C)c1ccc(/C=N/NC(=O)C(O)(c2ccccc2)c2ccccc2)o1 | 10µM | 0 | 0
CNc1ncnc(Sc2ccc(Cl)cc2)c1[N+](=O)[O-] | 0.56µM | 0 | 0
Cc1cc(C)cc(NCc2cc(=O)oc3cc(-c4ccccc4)c(O)cc23)c1 | 0 | 0 | ?
CCc1ccc(NC(=O)C2CCN(c3nnc(-n4c(C)ccc4C)s3)CC2)cc1 | 0 | - | 0
Cc1cc(C)c(N=C2SCC(=O)N2Cc2ccco2)c(C)c1 | 0 | 0 | 0
CCCOC(=O)c1ccc(NC(=O)c2ccccc2OC)cc1 | 0 | 0 | ?
CCN(CC)c1ccc(/C=N/Nc2ccc(C)cc2)c(O)c1 | 4µM | 0 | 0
Cc1ccc(-c2nc3sc(CCNC(=O)c4ccc(F)c(F)c4)c(C)n3n2)cc1 | 0 | - | 0
Cc1[nH]c2ccccc2c1C(=O)CN1C(=O)C(=O)N(C2CCCC2)C1=O | 0 | 0 | 0
Oc1cc2c(cc1CN1CCN(c3ccccc3F)CC1)OCO2 | 1µM | 0 | 0
c1ccc(-c2nc(-c3ccco3)n3ccccc23)cc1 | 11µM | 0 | ?
CCc1cc(=O)oc2c(C)c3c(cc12)CN(CCc1ccccc1OC)CO3 | ? | - | 0
CC1(C)CC(=O)C2=C(C1)OC1=C(C(=O)CC(C)(C)C1)C2c1ccc(O)c([N+](=O)[O-])c1 | 0 | 0 | 0
N#CCC(=O)N/N=C\c1cccc(OC/C=C/c2ccccc2)c1 | 0 | 13µM | 0
O=C(CSc1ncnc2sc3c(c12)CCCCC3)NCc1ccco1 | 32µM | 0 | 0
Cc1ccc2nc(-c3ccc(NC(=O)COc4ccc(Cl)c(C)c4)cc3)sc2c1 | 0 | - | 0
Cc1sc(-c2cc3c([nH]c2=O)CC(c2ccccc2)CC3=O)nc1-c1ccc(Cl)cc1 (configuration not stated) | 0 | - | 0
COc1ccc(-c2nc(CSCC(=O)NCCC(C)C)c(C)o2)cc1OC | 0 | - | 0
